In PubChem BioAssay (Tox21) one finds outcome and Potency data, which are given here for 7 compounds.

Experiment [1] can be described thus: qHTS assay to test for compound auto fluorescence at 535 nm (green) in HEK293 cells (AID 720680).
Experiment [2] is described as follows: qHTS assay to test for compound auto fluorescence at 460 nm (blue) in HEK293 cell free culture (AID 720681). The method in brief:
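Test compounds were pinned into cell-free culture medium (DMEM with 10% FBS) and fluorescence was read directly at Ex/Em 405/460 nm. Signals were expressed as fluorescence equivalents of triamterene, with DMSO vehicle as control.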

The nature of experiment [3]: qHTS assay to test for compound auto fluorescence at 535 nm (green) in HEK293 cell free culture (AID 720682). The method in brief:
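Fluorescein serves as the green reference fluorophore; each compound's intrinsic emission at 535 nm (excitation 485 nm) is reported as an equivalent amount of that dye, measured in serum-containing DMEM without cells.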

Experiment [4] is described as follows: qHTS assay to test for compound auto fluorescence at 590 nm (red) in HEK293 cell free culture (AID 720683). In outline: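 Tox21 10K library compounds were pinned into cell-free DMEM with 10% FBS and fluorescence was read at excitation 540 nm. Activity is expressed as Rose Bengal sodium equivalency.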
Experiment [5] can be described thus: qHTS assay to test for compound auto fluorescence at 590 nm (red) in HepG2 cell free culture (AID 720684). In outline:
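Measured in medium alone (MEM containing 10% FBS) following pintool addition of compound; emission at 590 nm with 540 nm excitation, referenced to Rose Bengal sodium.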

Experiment [6] in a line: qHTS assay to test for compound auto fluorescence at 460 nm (blue) in HepG2 cell free culture (AID 720685). The method in brief: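 Compound (23 nL) or DMSO pinned into cell-free MEM with 10% FBS; blue fluorescence read at 405/460 nm excitation/emission, expressed as auto-fluorescence equivalency to triamterene.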
The nature of experiment [7]: qHTS assay to test for compound auto fluorescence at 535 nm (green) in HepG2 cell free culture (AID 720686).
Experiment [8] can be described thus: qHTS assay to test for compound auto fluorescence at 460 nm (blue) in HepG2 cells (AID 720687). In outline:
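Cells (2,000/well in MEM with 10% FBS) attached overnight at 37 C, then were exposed to compound or DMSO for 1 hr at 37 C, 5% CO2. Fluorescence read at Ex/Em 405/460 nm, expressed as triamterene-equivalent signal.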

Experiment [9] deals with Glucocorticoid receptor (Homo sapiens) (UniProt P04150). As to the kind of experiment: qHTS assay to identify small molecule agonists of the glucocorticoid receptor (GR) signaling pathway (AID 720691; active = well fitted activation curve with a large enough effect in the signal ratio in the repeat runs, not every such curve was filed as active; the % refers to the signal ratio). The method in brief:
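Reporter read-out: fluorescence intensity following 2 h room-temperature LiveBLAzer B/G FRET substrate loading. Prior step: GR-bla HeLa cells held 4 h, then treated 18 h at 37 C.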

For experiment [10] the target is unchanged. The experiment in a line: qHTS assay to identify small molecule antagonists of the glucocorticoid receptor (GR) signaling pathway (AID 720692; active = well fitted inhibition curve with a large enough effect in the signal ratio in the repeat runs, not every such curve was filed as active; the % refers to the signal ratio). The method in brief: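 Dexamethasone (5 nM final) stimulated a stably integrated GRE-beta-lactamase reporter in HeLa cells during 18 h co-incubation with compounds; signal was quantified as fluorescence intensity of B/G FRET substrate after 2 h.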

A short description of experiment [11]: qHTS assay to identify small molecule antagonists of the glucocorticoid receptor (GR) signaling pathway - cell viability counter screen (AID 720693). Note: nearly all actives have a fitted effect of over 55% in size.
The nature of experiment [12]: qHTS assay for identifying genotoxic compounds that show differential cytotoxicity against isogenic chicken DT40 cell lines with known DNA damage response pathways - wild type cell line (AID 743012). Note: nearly all actives have a fitted effect of over 60% in size. Note: potency is the fitted concentration of half-maximal effect. In outline:
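Using parental DT40 (300 cells/well), compounds delivered in DMSO incubate 40 h at 37 C/5% CO2. CellTiter-Glo reagent then stands 30 min at room temperature, and luminescence gives cell viability.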

Experiment [13] in a line: qHTS assay for identifying genotoxic compounds that show differential cytotoxicity against isogenic chicken DT40 cell lines with known DNA damage response pathways - Rev3 mutant cell line (AID 743014). Note: nearly all actives have a fitted effect of over 55% in size. Note: potency is the fitted concentration of half-maximal effect.
Experiment [14] in a line: qHTS assay for identifying genotoxic compounds that show differential cytotoxicity against isogenic chicken DT40 cell lines with known DNA damage response pathways - Rad54/Ku70 mutant cell line (AID 743015). Note: nearly all actives have a fitted effect of over 60% in size. Note: potency is the fitted concentration of half-maximal effect.
The nature of experiment [15]: qHTS assay to identify small molecule antagonists of the androgen receptor (AR) signaling pathway - cell viability counter screen (AID 743033; note: nearly all actives have a fitted effect of over 45% in size).
Experiment [16] has as its target Androgen receptor (Homo sapiens) (UniProt P10275). The experiment in a line: qHTS assay to identify small molecule antagonists of the androgen receptor (AR) signaling pathway (AID 743035; active = well fitted inhibition curve with a large enough effect in the signal ratio in the repeat runs, not every such curve was filed as active; the % refers to the signal ratio). In outline:
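Using qHTS, AR-UAS-bla GripTite HEK293 cells received compound, then R1881, and were cultured 16 h at 37C/5% CO2 before a 2 h room-temperature LiveBLAzer B/G FRET substrate step and fluorescence measurement.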

Experiment [17] has the same target. The experiment in a line: qHTS assay to identify small molecule agonists of the androgen receptor (AR) signaling pathway using the MDA cell line (AID 743040; note: nearly all actives have a fitted effect of over 20% in size). In outline:
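Luminescence from ONE-Glo, read after 30 min at room temperature, reflects MMTV-driven luciferase in MDA-kb2 cells (AR- and GR-responsive). Treatment lasted 16 h at 37C, 0% CO2.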

Experiment [18] is described as follows: qHTS assay to identify small molecule antagonists of the androgen receptor (AR) signaling pathway using the MDA cell line - cell viability counter screen (AID 743041; note: nearly all actives have a fitted effect of over 45% in size). In outline:
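Viability counter screen run alongside the AR antagonist reporter: cells seeded 5 h before compound, R1881 added, 16 h incubation at 37C without CO2, fluorescent CellTiter-Fluor signal quantified.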

Experiment [19] deals with Androgen receptor (Homo sapiens) (UniProt P10275). As to the kind of experiment: qHTS assay to identify small molecule antagonists of the androgen receptor (AR) signaling pathway using the MDA cell line (AID 743042; note: nearly all actives have a fitted effect of over 55% in size). The method in brief: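 MDA-kb2 cells (human breast carcinoma, stably carrying an MMTV-luciferase reporter responsive to AR and GR) were plated at 3,000 cells/well and preincubated 5 hr at 37C, then given compound plus R1881 agonist for 16 h. ONE-Glo luminescence was read.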

The nature of experiment [20]: qHTS assay to identify small molecule antagonists of the thyroid receptor (TR) signaling pathway - cell viability counter screen (AID 743064). Note: nearly all actives have a fitted effect of over 50% in size. The method in brief:
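Fluorescence from CellTiter-Fluor, added after 23.5 h exposure at 37 °C, reported viability of GH3.TRE-Luc cells co-treated with compound and 1 nM T3. Measured in the same wells as the luciferase TR readout.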

SMILES strings stand for the structures. Results filed as inconclusive are left out. Activity calls are given as the source filed them. Unless noted, calls come from the whole dose curve; as a rule, active = well fitted curve in the direction sought with a large enough effect in the repeat runs; inconclusive = weak or mixed curves; inactive = no such curve, though single readings can be large; an effect the other way counts as inactive or inconclusive.

Glucocorticoid receptor (Homo sapiens), sequence (P04150 whole entry, looked up): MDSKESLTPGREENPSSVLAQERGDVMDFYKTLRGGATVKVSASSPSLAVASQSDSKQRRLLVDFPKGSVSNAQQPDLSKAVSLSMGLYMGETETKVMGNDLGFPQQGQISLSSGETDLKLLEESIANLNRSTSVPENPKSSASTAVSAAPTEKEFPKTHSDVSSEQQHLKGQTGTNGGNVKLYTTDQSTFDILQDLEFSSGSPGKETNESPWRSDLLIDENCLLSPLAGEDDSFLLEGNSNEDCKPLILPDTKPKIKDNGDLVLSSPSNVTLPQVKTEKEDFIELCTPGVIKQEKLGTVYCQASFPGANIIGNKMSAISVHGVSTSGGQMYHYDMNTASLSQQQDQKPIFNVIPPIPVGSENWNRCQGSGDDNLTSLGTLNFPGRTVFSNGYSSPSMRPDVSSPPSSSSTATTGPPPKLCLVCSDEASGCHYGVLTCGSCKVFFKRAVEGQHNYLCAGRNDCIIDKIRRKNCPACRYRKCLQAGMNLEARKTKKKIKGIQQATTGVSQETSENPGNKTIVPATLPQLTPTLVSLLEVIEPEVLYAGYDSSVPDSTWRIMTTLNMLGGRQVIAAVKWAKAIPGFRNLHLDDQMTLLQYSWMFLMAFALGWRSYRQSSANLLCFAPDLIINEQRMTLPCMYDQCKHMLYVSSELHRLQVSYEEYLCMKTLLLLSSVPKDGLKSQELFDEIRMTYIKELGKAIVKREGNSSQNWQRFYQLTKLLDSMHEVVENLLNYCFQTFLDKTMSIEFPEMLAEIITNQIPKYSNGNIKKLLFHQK
Androgen receptor (Homo sapiens), sequence (P10275 whole entry, looked up): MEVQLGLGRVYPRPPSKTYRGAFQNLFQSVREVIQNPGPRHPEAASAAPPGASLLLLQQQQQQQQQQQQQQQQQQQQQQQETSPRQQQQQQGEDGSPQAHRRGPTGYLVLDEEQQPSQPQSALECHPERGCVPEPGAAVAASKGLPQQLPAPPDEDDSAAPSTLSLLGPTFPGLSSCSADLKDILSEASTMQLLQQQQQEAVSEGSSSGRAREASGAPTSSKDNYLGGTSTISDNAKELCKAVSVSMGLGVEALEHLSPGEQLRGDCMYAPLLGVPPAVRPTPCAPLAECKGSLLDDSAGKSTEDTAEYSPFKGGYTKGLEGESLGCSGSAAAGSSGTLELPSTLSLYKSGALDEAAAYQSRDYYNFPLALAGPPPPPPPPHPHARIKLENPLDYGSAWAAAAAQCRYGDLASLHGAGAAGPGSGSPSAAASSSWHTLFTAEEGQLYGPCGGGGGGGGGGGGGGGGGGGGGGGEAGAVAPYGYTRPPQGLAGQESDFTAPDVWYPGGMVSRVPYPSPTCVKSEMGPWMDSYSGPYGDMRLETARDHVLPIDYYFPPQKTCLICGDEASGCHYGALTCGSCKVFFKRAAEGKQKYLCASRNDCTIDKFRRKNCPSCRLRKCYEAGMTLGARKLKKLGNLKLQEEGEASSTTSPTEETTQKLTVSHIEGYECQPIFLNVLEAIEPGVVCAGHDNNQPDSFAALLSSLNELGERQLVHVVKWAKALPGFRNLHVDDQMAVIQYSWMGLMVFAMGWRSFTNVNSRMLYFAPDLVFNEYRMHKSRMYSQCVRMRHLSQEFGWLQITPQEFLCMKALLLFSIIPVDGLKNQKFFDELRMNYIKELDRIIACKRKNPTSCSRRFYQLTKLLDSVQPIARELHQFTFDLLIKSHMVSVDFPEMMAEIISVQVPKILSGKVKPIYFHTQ

Take `NCCCN1CCN(CCCN)CC1`: the result in experiment [1], in experiment [2], in experiment [3], in [4], in experiment [5] and in experiment [6] was inactive. The outcome in experiment [7], in experiment [8], in experiment [11], in experiment [15] and in experiment [19] was inactive. Besides, the Potency entry in experiment [9], in experiment [10], in experiment [12], in [13], in experiment [14] and in [16] was “inactive” throughout. Moreover, the Potency entry in experiment [17], in [18] and in experiment [20] was “inactive” throughout.

On to `CCCCNC(=S)NCCCC`, for which the compound was called inactive in experiment [1], in experiment [2], in experiment [3], in experiment [4], in experiment [5] and in experiment [6]. Besides, the outcome in experiment [7], in [8] and in [11] was inactive. The Potency entry in experiment [9], in [10], in experiment [18] and in [20] was “inactive” each time. Further, the figures for the Potency in experiment [12], in experiment [13] and in experiment [14] were 48.6 µM (active), 34.4 µM (active) and 24.3 µM (active), respectively.

Turning to `OCc1ccccc1O`, the outcome in experiment [1], in experiment [2], in experiment [3], in [4], in [5] and in experiment [6] was inactive. For the same compound, the result in [7], in experiment [8] and in experiment [11] was inactive. Also, the Potency result in experiment [9], in experiment [10], in experiment [12], in experiment [13], in [14] and in experiment [18] was “inactive” each time. Also, the Potency result in [20] was “inactive”.

Turning to `O=[N+]([O-])c1nccn1CO[C@@H](CO)[C@H](O)CO`, the result in [1], in [2], in [3], in experiment [4], in [5] and in experiment [6] was inactive. Moreover, the result in experiment [7], in experiment [8], in [11] and in [15] was inactive. The Potency result in experiment [9], in experiment [10], in experiment [12], in experiment [13], in [14] and in experiment [18] was “inactive” in each case. Also, in [20], the Potency entry was “inactive”.

Turning to `CC(C)OC(C)C`, the call in experiment [1], in experiment [2], in [3], in experiment [4], in [5] and in experiment [6] was inactive. For the same compound, the result in experiment [7], in experiment [8] and in experiment [11] was inactive. For the same compound, the Potency entry in experiment [9], in experiment [10], in experiment [12], in [13], in [14] and in experiment [18] was “inactive” each time. Besides, the Potency entry in experiment [20] was “inactive”.

With `O=c1oc2c(O)c(O)cc3c(=O)oc4c(O)c(O)cc1c4c23`, the call in experiment [1], in [2], in [3], in experiment [4], in [5] and in experiment [6] was inactive. The outcome in [7], in experiment [8], in experiment [11] and in experiment [15] was inactive. The Potency entry in experiment [9], in experiment [10], in experiment [12], in [13], in [14] and in experiment [18] was “inactive” each time. In [20], the Potency result is “inactive”.

As for `CC(C)(C)c1cccc(O)c1`, the outcome in [1], in experiment [2], in [3], in experiment [4], in experiment [5] and in [6] was inactive. Further, the result in experiment [7], in experiment [8], in experiment [11], in experiment [15] and in experiment [19] was inactive. Further, the Potency result in [9], in [10], in [16], in [17] and in experiment [20] was “inactive” in each case. Besides, the Potency in [13] was 61.1 µM (active).
